{"source": "the supplement of paper PMC11417369", "note": "± gives the standard deviation of the averaged measurements. The full ranking holds about 25,000 sequences; the median of “ln(normalized median fluorescence intensity)” is about 7.9, and the highest 2% start at about 11. For the sample, the highest values were picked, then their nearest neighbours and some sequences at random."}
{"system": "PfAP2-I AP2 domain 3 (GST-tagged)", "test": "gcPBM binding intensity (ln(normalized median fluorescence intensity)); higher = stronger DNA binding", "summary_of_the_method": "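Using an Agilent 4 × 180k array, primer-extended double-stranded 36-bp intergenic genomic probes and negative controls were exposed for 1 h to GST-fused P. falciparum DNA-binding domains expressed in E. coli. Binding was carried out in 1× PBS with 1% milk, 0.2 mg/ml BSA, 0.5% salmon testes DNA and 0.03% Triton X-100, and protein was detected with Alexa488 anti-GST antibody and a 488 nm scan. Binding intensity is the highest Masliner-normalised natural-log median intensity across replicate spots of either probe orientation.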"}
{"sequence": "TTTTTTTTTTTAAATACATGCATGTCCTATTTAAAT [TGCATGCA_site494]", "gcPBM binding intensity (ln)": "7.92 ± 0.89"}
{"sequence": "AATATTTATATTTACACACACATAATACCTATATGT [CACACA_site6167]", "gcPBM binding intensity (ln)": "7.83 ± 0.42"}
{"sequence": "TCTTTTTTGAACTAGCGTACATGAAAATATTTATAG [XGTACX_site7359]", "gcPBM binding intensity (ln)": "7.83 ± 0.28"}
{"sequence": "ATTTAATGTATTTTGCGTACGAATTATTTTATTTCA [XGTACX_site7331]", "gcPBM binding intensity (ln)": "7.93 ± 0.49"}
{"sequence": "TATAATTATATTTGGAGTACAAATTTTTTTTTTTTT [XGTACX_site7494]", "gcPBM binding intensity (ln)": "7.765 ± 0.007"}
{"sequence": "GAAAGAAAATATTAAGTGCATATTTTAATGATACAA [GTGCAC_site9712]", "gcPBM binding intensity (ln)": "9.02 ± 0.2"}
{"sequence": "TAAAATAATATTTATGTGCACATATAATTATTAATT", "gcPBM binding intensity (ln)": "10.395 ± 0.007"}
{"sequence": "TTATAAAAAAAAAAAAAAAAGAAAATGAATTCACGA [CACACA_negctrl_site1248]", "gcPBM binding intensity (ln)": "8.19 ± 0.3"}
{"sequence": "ATATATATATATATTACACACTTTTTCTTTTTTTTT [CACACA_site2780]", "gcPBM binding intensity (ln)": "9.41 ± 0.35"}
{"sequence": "TTAACAAATAAATGCACACATATATATAAATAATAT [CACACA_site28]", "gcPBM binding intensity (ln)": "9.52 ± 0.35"}
{"sequence": "TTATTATTATTACTAGTGCATTAATTATATATGTAA", "gcPBM binding intensity (ln)": "11.6 ± 0.49"}
{"sequence": "TATATAATATATATAGTGCATAAGTTCAAAAGAATA [GTGCAC_site9805]", "gcPBM binding intensity (ln)": "9.95 ± 0.16"}
{"sequence": "AAAAAATTAAATAATTACAAAAAAATAAAATAAAAA [GTGCAC_negctrl_site638]", "gcPBM binding intensity (ln)": "7.5 ± 0.59"}
{"sequence": "GTAATTTTTTTCTATACACACATATATATAATATAT [CACACA_site2655]", "gcPBM binding intensity (ln)": "8.12 ± 0.58"}
{"sequence": "TATTACATACATATCTGTACATATATTAATGCACAA [XGTACX_site3315]", "gcPBM binding intensity (ln)": "11.6 ± 1"}
{"sequence": "ATATATTTTATATGTGTGCACTATATATATATATAT", "gcPBM binding intensity (ln)": "11.4 ± 0.3"}
{"sequence": "ATATATCAAGGGAGTGAATGTTATGCATATGAATAT [TGCATGCA_negctrl_site573]", "gcPBM binding intensity (ln)": "7.82 ± 0.83"}
{"sequence": "TAATGGAAACCATTTATTTTCTGCAATATATTTTTT [CACACA_negctrl_site1653]", "gcPBM binding intensity (ln)": "7.67 ± 0.35"}
{"sequence": "TAAATTTATATATAGGTGCGCAATTTGATAATAGTT [GTGCAC_site9783]", "gcPBM binding intensity (ln)": "9.82 ± 0.19"}
{"sequence": "AGTATTATATTTGTATGTACGTAGTAATATATAAAA [XGTACX_site528]", "gcPBM binding intensity (ln)": "7.86 ± 0.6"}
{"sequence": "TTATTTTTGTTCATAGTGCATAGAATTTATACATAT", "gcPBM binding intensity (ln)": "9.91 ± 0.33"}
{"sequence": "ATAAGAATATATAGAGTGCGTTGAAGAATTATAATA", "gcPBM binding intensity (ln)": "9.89 ± 0.27"}
{"sequence": "TTTGAAATATTAAATGCATGTTAAAACATAAAAATG [TGCATGCA_site680]", "gcPBM binding intensity (ln)": "7.91 ± 0.73"}
{"sequence": "TTAAATATATGTAATACGCACACTTAATATTTTGAG [CACACA_site4170]", "gcPBM binding intensity (ln)": "8.18 ± 0.35"}
{"sequence": "ATCATCTTTATTCAAGTGCACTGAAAATTTTTTATA [GTGCAC_site9801]", "gcPBM binding intensity (ln)": "11.1 ± 0.32"}
{"sequence": "AAAAATATAATATAATGTACACAAAAAAAAAAAATC [XGTACX_site1427]", "gcPBM binding intensity (ln)": "7.93 ± 0.52"}
{"sequence": "GTGCATAAATCATACACACACACATATATAAATATA [CACACA_site7188]", "gcPBM binding intensity (ln)": "10.5 ± 0.65"}
{"sequence": "ACTTTAACCTGAACGGTGCATAAAATTTTGGCATTA", "gcPBM binding intensity (ln)": "10.9 ± 0.35"}
{"sequence": "TTTCACTACACAAATACACACAAAAATATATGTGCA [CACACA_site2632]", "gcPBM binding intensity (ln)": "7.91 ± 0.54"}
{"sequence": "TTATTCATATTATCATGTACTTATATATATTGTCAT [XGTACX_site2231]", "gcPBM binding intensity (ln)": "7.72 ± 0.55"}
{"sequence": "AAAAAAAAAATACAGGTGCAATAAGAAAAAAATGGT", "gcPBM binding intensity (ln)": "11.4 ± 0.57"}
{"sequence": "GATTATTTCTAAAAAGTGCATATTTAAAAATCTCCT", "gcPBM binding intensity (ln)": "9.815 ± 0.035"}
{"sequence": "AGAAAGGATATAAGCGTAGCTATATCATAAAAAATG [GTGCAC_negctrl_site332]", "gcPBM binding intensity (ln)": "7.58 ± 0.74"}
{"sequence": "ATTTATATTACCCTTGCATGTAGGTGCAATTTTTTT [TGCATGCA_site757]", "gcPBM binding intensity (ln)": "10.64 ± 0.085"}
{"sequence": "ATACAAGAATTAAACACACACAAAATATAAATTCTT [CACACA_site3005]", "gcPBM binding intensity (ln)": "7.85 ± 0.71"}
{"sequence": "ATATTTTATGTAAAGGTGCAAAACAACATTAAAAAA", "gcPBM binding intensity (ln)": "10.9 ± 0.47"}
{"sequence": "TAAAAATTCAATTGCACACGCACATATTTTAATAAG [CACACA_site2014]", "gcPBM binding intensity (ln)": "8.8 ± 0.057"}
{"sequence": "TAAAAAATGATAGAAGTGCATAAAATAATATATATA [GTGCAC_site9904]", "gcPBM binding intensity (ln)": "10.4 ± 0.13"}
{"sequence": "TGTATTAAAAATTTGGTGCAACTTTTACATAATAAT", "gcPBM binding intensity (ln)": "9.49 ± 0.18"}
{"sequence": "TATAATATATGTATATGTACTTATGTTGAGAAACAT [XGTACX_site2117]", "gcPBM binding intensity (ln)": "7.72 ± 0.59"}
{"sequence": "ATATATTTTTATGTAGTGCATTTAAATAATAAATGC", "gcPBM binding intensity (ln)": "10.7 ± 0.55"}
{"sequence": "ATTTTTTTCTTAGGAGTGCACTTATATTTATTTTAT", "gcPBM binding intensity (ln)": "10.8 ± 0.49"}
{"sequence": "AGGTAAAAATGGTAAGTGCATTAATGATAAAAAATG", "gcPBM binding intensity (ln)": "11.1 ± 0.18"}
{"sequence": "TTCCTTTGTTGTCGTTGTACTTATATGGTTATAATT [XGTACX_site3082]", "gcPBM binding intensity (ln)": "8.29 ± 0.64"}
{"sequence": "TCACATTTTGGACACGTGCACATATATTTGATACAT", "gcPBM binding intensity (ln)": "9.48 ± 0.33"}
{"sequence": "TTAAACTTGTTTTGGATGCACTATATAATTCATTTT [GTGCAC_site9549]", "gcPBM binding intensity (ln)": "9.45 ± 0.15"}
{"sequence": "CAAACCCACCAACACACACACACAAAAATGATTAAA [CACACA_site2432]", "gcPBM binding intensity (ln)": "8.03 ± 0.23"}
